Assay [1] concerns the target Rap guanine nucleotide exchange factor 3 (Homo sapiens) (UniProt O95398). The experiment in a line: Confirmatory qHTS for agonist of cAMP-regulated guanine nucleotide exchange factor 3 (EPAC1) (AID 1645881). Also: nearly all actives have a fitted effect of over 75% in size. Also: potency is read from the fitted curve at half-maximal effect.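 As to activation: EPAC1 catalysed release of BODIPY-GDP from Rap1B seen as fluorescence loss; 100% = effect of cAMP agonist control.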
Assay [2] concerns the target Rap guanine nucleotide exchange factor 4 (Homo sapiens) (UniProt Q8WZA2). Kind of assay: Confirmatory qHTS for agonist of cAMP-regulated guanine nucleotide exchange factor 4 (EPAC2) (AID 1645884).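 Also: nucleotide exchange releases bodipy-GDP from Rap1 and this lowers its fluorescence; % is scaled to controls: 0 for no effect and ±100 for the full control effect; nearly all actives have a fitted effect of over 65% in size.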
Assay [3] has the same target. Kind of assay: Confirmatory qHTS for antagonist of cAMP-regulated guanine nucleotide exchange factor 4 (EPAC2) (AID 1645885). Also: nearly all actives have a fitted effect of over 25% in size. Also: potency is read from the fitted curve at half-maximal effect. As to activity change, negative = inhibition: % is scaled to controls: 0 for no effect and ±100 for the full control effect.
In assay [4] the target is Rap guanine nucleotide exchange factor 3 (Homo sapiens) (UniProt O95398). The experiment in a line: Counterscreen qHTS for antagonist of cAMP-regulated guanine nucleotide exchange factor 3 (EPAC1) (AID 1645888).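 Also: fluorescence loss as bound BODIPY-GDP is released from Rap1B; % of control where 0% means no effect.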 A digest of the protocol:
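Rap1B-BODIPY-GDP 250 nM + GDP 50 uM; cpds 7-pt, final 9.74 nM–152 uM (activator mode) or from 7.32 nM upwards (inhibitor mode); RT; FI 480/540 nm at 5 and 30 min, then ± cAMP, reread.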

The results in this text go back to PubChem BioAssay (NCATS).

Inconclusive results are not listed. Unmarked numbers belong to inactive results. Activity calls are given as the source filed them. Calls follow the shape of the dose curve; as a rule, active = well fitted curve in the direction sought with a large enough effect; inconclusive = small, poorly fitted or top-dose-only effect, or another doubt; inactive = no such curve, though single readings can be large; an effect the other way counts as inactive or inconclusive.

Chain of Rap guanine nucleotide exchange factor 4 (Homo sapiens) (Q8WZA2 whole entry, looked up): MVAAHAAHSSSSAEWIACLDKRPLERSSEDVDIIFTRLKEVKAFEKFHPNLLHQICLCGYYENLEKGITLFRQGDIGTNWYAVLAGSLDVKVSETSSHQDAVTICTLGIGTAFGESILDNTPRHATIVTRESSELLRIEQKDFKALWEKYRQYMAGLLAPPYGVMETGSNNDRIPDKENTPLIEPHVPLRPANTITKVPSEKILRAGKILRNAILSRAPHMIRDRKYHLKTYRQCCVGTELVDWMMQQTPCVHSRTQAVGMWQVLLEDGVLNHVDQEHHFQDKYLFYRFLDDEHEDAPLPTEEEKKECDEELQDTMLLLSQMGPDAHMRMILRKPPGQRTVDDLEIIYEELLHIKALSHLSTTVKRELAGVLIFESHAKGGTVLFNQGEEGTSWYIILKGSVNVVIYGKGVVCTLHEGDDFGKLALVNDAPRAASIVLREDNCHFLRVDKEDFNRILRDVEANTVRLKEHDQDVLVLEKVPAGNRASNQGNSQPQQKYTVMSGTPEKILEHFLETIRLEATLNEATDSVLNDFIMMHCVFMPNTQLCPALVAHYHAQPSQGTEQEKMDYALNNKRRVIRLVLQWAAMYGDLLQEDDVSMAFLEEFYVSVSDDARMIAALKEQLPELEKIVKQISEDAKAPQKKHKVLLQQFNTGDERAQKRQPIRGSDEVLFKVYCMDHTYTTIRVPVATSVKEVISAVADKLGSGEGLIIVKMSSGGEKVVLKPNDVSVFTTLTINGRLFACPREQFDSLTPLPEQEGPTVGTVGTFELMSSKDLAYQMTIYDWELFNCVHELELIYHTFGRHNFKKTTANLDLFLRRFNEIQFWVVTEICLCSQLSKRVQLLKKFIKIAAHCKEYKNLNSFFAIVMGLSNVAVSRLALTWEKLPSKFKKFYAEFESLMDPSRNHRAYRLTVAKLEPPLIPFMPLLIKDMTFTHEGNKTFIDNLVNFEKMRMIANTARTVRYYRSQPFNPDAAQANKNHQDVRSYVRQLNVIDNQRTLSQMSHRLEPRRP
Chain of Rap guanine nucleotide exchange factor 3 (Homo sapiens) (O95398 whole entry, looked up): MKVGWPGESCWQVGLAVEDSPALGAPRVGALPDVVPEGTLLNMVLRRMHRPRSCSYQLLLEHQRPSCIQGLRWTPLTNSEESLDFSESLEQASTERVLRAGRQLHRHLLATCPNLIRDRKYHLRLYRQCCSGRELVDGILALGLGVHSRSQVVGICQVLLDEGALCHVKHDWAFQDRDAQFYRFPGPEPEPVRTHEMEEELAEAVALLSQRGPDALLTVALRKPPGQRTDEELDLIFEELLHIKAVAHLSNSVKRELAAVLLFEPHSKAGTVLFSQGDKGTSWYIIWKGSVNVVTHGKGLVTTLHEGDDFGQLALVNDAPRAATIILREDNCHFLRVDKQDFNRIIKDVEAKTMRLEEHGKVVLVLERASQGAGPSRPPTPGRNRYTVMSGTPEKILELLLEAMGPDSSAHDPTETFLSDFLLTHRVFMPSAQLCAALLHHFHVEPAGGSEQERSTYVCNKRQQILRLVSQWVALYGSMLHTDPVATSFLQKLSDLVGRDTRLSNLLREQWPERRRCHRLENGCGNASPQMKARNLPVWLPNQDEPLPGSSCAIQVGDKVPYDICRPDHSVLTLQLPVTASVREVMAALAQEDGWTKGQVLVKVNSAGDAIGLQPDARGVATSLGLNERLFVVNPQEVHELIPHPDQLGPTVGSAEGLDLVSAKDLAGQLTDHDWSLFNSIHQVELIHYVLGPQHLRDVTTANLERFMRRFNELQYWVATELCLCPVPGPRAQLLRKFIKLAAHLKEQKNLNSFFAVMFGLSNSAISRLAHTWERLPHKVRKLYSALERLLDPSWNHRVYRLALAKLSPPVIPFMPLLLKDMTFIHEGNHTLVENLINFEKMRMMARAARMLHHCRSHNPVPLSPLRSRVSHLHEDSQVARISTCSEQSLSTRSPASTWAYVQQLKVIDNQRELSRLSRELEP

`COc1ccc(OC)c(NC(=O)C(C)Oc2ccc(Br)cc2)c1` (centres undefined): the Potency result in assay [1], in assay [2], in assay [3] and in assay [4] was “inactive” throughout.

`COC(=O)C1(C)CC1(c1ccccc1)c1ccccc1` (centres undefined): the Potency entry in assay [1] and in assay [3] was “inactive” in each case. Also, the activation in assay [2] was 12.4% [at 17.1 µM, percent relative to cAMP agonist control]. For the same compound, the activity change, negative = inhibition in assay [4] is 1.55% [at 30.8 µM].

For `CC(C)C(CCNC(=O)CC(Cc1ccccc1)c1ccco1)c1ccco1` (centres undefined), the Potency entry in assay [1] and in assay [3] was “inactive” throughout. For the same compound, in assay [2], the activation was 3.03% [at 17.1 µM, percent relative to cAMP agonist control]. In addition, in assay [4], the activity change, negative = inhibition is 24.9% [at 30.8 µM].

As for `O=C1CSC(c2cccc(Cl)c2Cl)N1c1ccccn1` (centres undefined), the Potency entry in assay [1] and in assay [3] was “inactive” throughout. Further, in assay [2], the activation is 6.45% [at 17.1 µM, percent relative to cAMP agonist control]. In assay [4], the activity change, negative = inhibition was -6.53% [at 30.8 µM].

With `O=C(NC1CCCCC1)C(c1ccc(-c2ccccc2)cc1)n1c(=O)c(-c2ccco2)nc2ccccc21` (centres undefined), the Potency entry in assay [1], in assay [2], in assay [3] and in assay [4] was “inactive” in each case.

On to `CN(CC(=O)Nc1cccc(F)c1)C(=O)c1cccc(S(=O)(=O)N2CC3(C)CC2CC(C)(C)C3)c1` (centres undefined), for which the Potency result in assay [1] and in assay [3] was “inactive” each time. The activation in assay [2] was 8% [at 17.1 µM, percent relative to cAMP agonist control]. Further, the activity change, negative = inhibition in assay [4] is -23.1% [at 30.8 µM].

For the compound `Cc1cccc(N(Cc2ccccc2)C(=O)CSC(C)C(=O)Nc2cc(C)on2)c1` (centres undefined), the Potency result in assay [1], in assay [2] and in assay [4] was “inactive” throughout. Besides, the Potency in assay [3] was 95.3 µM (active).

For the compound `CCOc1ccc(N2C(=O)C3Sc4[nH]c(=O)sc4C(/C=C/c4ccccc4)C3C2=O)cc1` (centres undefined), the Potency result in assay [1] and in assay [3] was “inactive” each time. In assay [2], the activation is 4.64% [at 17.1 µM, percent relative to cAMP agonist control]. Further, the activity change, negative = inhibition in assay [4] was 18.3% [at 30.8 µM].

In the case of `O=c1nc(/C=C/c2cccn2-c2ccc([N+](=O)[O-])cc2)cc(C(F)(F)F)[nH]1`, the Potency entry in assay [1], in assay [2], in assay [3] and in assay [4] was “inactive” throughout.

In the case of `COc1ccc(CC(=O)NCc2ccc3c(c2)CCN3C(=O)c2ccc(Cl)cc2)cc1OC`, the Potency entry in assay [1], in assay [2], in assay [3] and in assay [4] was “inactive” in each case.

With `Cc1ccc(NC(=O)c2sc3nc(-c4ccncc4)ccc3c2N)cc1`, the Potency result in assay [1], in assay [2], in assay [3] and in assay [4] was “inactive” each time.

Turning to `NC(=O)c1c(NC(=O)CN2CCN(S(=O)(=O)c3ccccc3)CC2)sc2c1CCC2`, the Potency entry in assay [1], in assay [2], in assay [3] and in assay [4] was “inactive” in each case.

In the case of `COc1ccc(N2Cc3cccc(C(=O)Nc4ccc(C(C)C)cc4)c3C2=O)cc1`, the Potency result in assay [1], in assay [2], in assay [3] and in assay [4] was “inactive” in each case.

Regarding `COc1ccc(Nc2cc(C(=O)NCCCN3CCN(c4ccccc4F)CC3)c3ccccc3n2)c(OC)c1`, the Potency result in assay [1], in assay [2], in assay [3] and in assay [4] was “inactive” throughout.

With `Cc1ccc(-c2nc(-c3cc4cccc(OCc5ccc(F)cc5)c4oc3=O)no2)cc1`, the Potency result in assay [1], in assay [2], in assay [3] and in assay [4] was “inactive” throughout.

Regarding `COc1cccc(C(=O)Nc2cccc(C(=O)OCc3cc(=O)n4c(C)csc4n3)c2)c1`, the Potency result in assay [1], in assay [2], in assay [3] and in assay [4] was “inactive” each time.

`CCCn1cc(SCC(=O)NCc2ccc3c(c2)OCO3)c2ccccc21`: the Potency result in assay [1] and in assay [3] was “inactive” throughout. In assay [2], the activation is 0% [at 17.1 µM, percent relative to cAMP agonist control]. Also, in assay [4], the activity change, negative = inhibition was -3.41% [at 30.8 µM].

As to `O=S(=O)(c1ccc2c(c1)C(O)c1ccccc1CC2)C(F)(F)F` (centres undefined), the Potency result in assay [1], in assay [2], in assay [3] and in assay [4] was “inactive” throughout.

Regarding `O=C(N/N=C/c1coc2ccc(Cl)cc2c1=O)c1cc(O)cc(O)c1`, the Potency result in assay [1], in assay [2], in assay [3] and in assay [4] was “inactive” in each case.

Take `O=C(O)CC/C(=C/c1cccc(NC(=O)c2ccccc2Cl)c1)c1nc2ccccc2s1`: the Potency in assay [1] was 100 µM (active). The Potency result in assay [2], in assay [3] and in assay [4] was “inactive” throughout.

Turning to `Cc1ccc(SC/C(O)=C(\C#N)c2nc3ccccc3s2)cc1`, the Potency entry in assay [1], in assay [2], in assay [3] and in assay [4] was “inactive” throughout.

For `CCOC(=O)c1c(NC(=O)CSc2nnnn2-c2ccccc2OCC)sc2c1CC(C)(C)NC2(C)C`, the Potency entry in assay [1] and in assay [3] was “inactive” each time. Also, the activation in assay [2] is 5.6% [at 17.1 µM, percent relative to cAMP agonist control]. In assay [4], the activity change, negative = inhibition is -5.37% [at 30.8 µM].

With `Cc1nnc(SCC(=O)NCc2ccccc2F)c2nn(-c3ccc(Cl)cc3)c(C)c12`, the Potency result in assay [1], in assay [2], in assay [3] and in assay [4] was “inactive” each time.

Take `Cn1c(SCC(=O)c2cc(Cl)c(Cl)s2)nnc1-c1ccco1`: the Potency result in assay [1], in assay [2], in assay [3] and in assay [4] was “inactive” in each case.

Consider `O=c1c2ccccc2nc(N/N=C/c2c(O)ccc3ccccc23)n1O`, for which the Potency result in assay [1], in assay [2], in assay [3] and in assay [4] was “inactive” each time.

In the case of `CCc1nc2c(OCc3ccc(C(F)(F)F)cc3)cccn2c1N(C)C(=O)C(C)C`, the Potency entry in assay [1] and in assay [3] was “inactive” throughout. Also, the activation in assay [2] is -0.706% [at 17.1 µM, percent relative to cAMP agonist control]. Further, the activity change, negative = inhibition in assay [4] is -5.96% [at 30.8 µM].
